Screening results (PubChem BioAssay)
An excerpt weighted towards active compounds, which were near 21% of everything screened.
Shiga inhibitor – A qHTS for Small Molecule Inhibitors of Shiga Toxin; inhibition, % at 38.7 µM; Vero cells, Shiga toxin protein synthesis inhibition reporter; 290,000 compounds, 9.2% hits; in the data active = inhibition mostly above about 28%, no sharp cut-off; inactive = mostly below about 43%; also: 0% is about no effect
Pf growth 48h – Primary qHTS for delayed death inhibitors of the malarial parasite plastid, 48 hour incubation; P. falciparum luciferase growth in erythrocytes, 48 h; Potency, µM (top dose mostly 28.7 µM), for inactives: top-dose activity change, negative = inhibition, most hits filed as inhibitors; 310,000 compounds, 5.9% hits; AID 504832, 2011; also: potency is read from the fitted curve at half-maximal effect; % is scaled to controls: 0 for no effect and ±100 for the full control effect
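Luminescence readout; reporter = integrated firefly luciferase in P. falciparum. RBC culture at 2% hematocrit, 0.1% parasitemia final, 37 C/5% CO2; decreased signal taken as growth inhibition.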
Cycloheximide cs – Cycloheximide Counterscreen for Small Molecule Inhibitors of Shiga Toxin. max response, %. cell reporter, cycloheximide protein synthesis inhibition counterscreen. 300,000 compounds, 12% hits. AID 2314, 2010; in the data active = max response mostly above about 13%, no sharp cut-off; inactive = mostly below about 14%; also: read at 38.3 µM for the half of the compounds with a filed dose; 0% is about no effect
HCMV inh – qHTS Assay for inhibitors of the human cytomegalovirus (HCMV). HFF cells, HCMV-luciferase reporter, 72 h; active compounds read low. activity change, negative = inhibition, % at 57.5 µM. 410,000 compounds, 4.5% hits. AID 1259415, 2018; in the data active = activity change below about -60%; inconclusive = no clear call, values can overlap the other calls; inactive = above about -39%; also: % is scaled to controls: 0 for no effect and ±100 for the full control effect
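Screen run at 2 compound doses on HFFs infected with reporter HCMV, MOI 1 PFU/cell. Luciferase activity from cell lysates at 72 h post infection gave inhibition relative to buffer-only and Salinomycin wells.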
Pf growth 96h – Primary qHTS for delayed death inhibitors of the malarial parasite plastid, 96 hour incubation | AID 504834, 2011 | P. falciparum luciferase reporter growth, 96 h | Potency, µM (titrated, usually from 28.7 µM), for the others: top-dose activity change, negative = inhibition, usual class: inhibitors | 320,000 compounds, 6.9% hits; also: potency is read from the fitted curve at half-maximal effect; % is scaled to controls: 0 for no effect and ±100 for the full control effect
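Compounds incubated with erythrocytes infected by luciferase-expressing P. falciparum (2% hematocrit, 0.05% parasitemia final) for 96 hours, 37 C in 5% CO2. Growth inhibition scored as decreased luciferase luminescence.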
HCV inh – qHTS Assay for Inhibitors of Hepatitis C Virus (HCV) | 340,000 compounds, 3.4% hits | AID 651820, 2012 | Potency, µM (top dose mostly 41.8 µM), without a hit: top-dose activity change, negative = inhibition, usual class: inhibitors | Huh7.5.1 HCVcc-Cre infection, luciferase reporter, 44 h; also: potency is read from the fitted curve at half-maximal effect; % is scaled to controls: 0 for no effect and ±100 for the full control effect
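1,000 cells/well; 4 h culture; + compound; + HCVcc-Cre (~0.5 moi); 44 h; luciferase substrate, RT 15 min; read 15 sec.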
Active calls of the source: *; ? = inconclusive; nt = no result shown. Unless noted, calls follow the shape of the dose curve; as a rule, active = well fitted inhibition curve with a large enough effect; inconclusive = small, poorly fitted or top-dose-only effect, or another doubt; inactive = no such curve, though single readings can be large or run the other way.

SMILES | Shiga inhibitor | Pf growth 48h | Cycloheximide cs | HCMV inh | Pf growth 96h | HCV inh
CCc1nnc(NC(=O)c2ccc3ncsc3c2)s1 | 47* | 12% | 18* | 0 | 38% | 3%
O=C(CN1CCN(S(=O)(=O)c2cccc(Br)c2)CC1)N1CCCCC1 | nt | -11% | nt | ? | 31% | -8%
CCCc1cc(=O)[nH]c(SCC(=O)Nc2c(C)n(C)n(-c3ccccc3)c2=O)n1 | nt | nt | nt | 13 | nt | 12%
CCCCCN=CC1=C(O)CC(c2ccccc2)CC1=O (centres undefined) | -6 | -14% | 7 | -32 | -9% | 9%
Cc1ccc2c(CN3CCN(S(=O)(=O)c4ccc(Cl)cc4)CC3)cc(=O)oc2c1C | nt | 4.1µM* | nt | -35 | ? | ?
O=C(NCc1ccc(Cl)cc1)c1ccc(CNc2c(N3CCCC3)c(=O)c2=O)cc1 | 10 | -16% | -3 | 8 | ? | -27%
Cc1ccc(C(=O)NCC(c2ccco2)N2CCCCC2)s1 (centres undefined) | nt | ? | nt | -2 | ? | 6%
CCc1ccc(CNC(=O)c2ccc3c(c2)nc2n3CCOC2)cc1 | nt | nt | nt | -3 | nt | nt
CCOc1nc(OCC)c2cnn(C)c2n1 | -21 | 35% | -2 | 22 | 84% | ?
CCC(=O)NCCc1nc2cc(NC(=O)c3cccs3)ccc2n1C | 48* | 290% | 17* | 8 | 171% | 23%
C/C=C(\C)C(=O)NCCN1C2=NC[C@H](C)N2C[C@@H]1Cc1ccc(OC)cc1 | 14 | 46% | -2 | -16 | 63% | 10%
O=C(N/N=C/c1ccc(Cl)cc1Cl)c1ccc2nc[nH]c2c1 | 53* | ? | 24* | -15 | ? | 14%
Cc1cc(C)cc(N(CC(=O)NCc2ccc(F)cc2)C(=O)CCC(=O)Nc2ccccn2)c1 | -15 | 13µM* | -1 | 66 | -3% | -14%
Cc1ccc(N2CCN(C(=O)c3c4c(nc5ccccc35)C(=O)N(C3CCCCC3)C4)CC2)c(C)c1 | nt | nt | nt | 40 | nt | nt
CC(=O)Nc1nonc1-c1nnc(SCC(=O)Nc2ccc(C)c(Cl)c2)n1C | nt | nt | nt | -6 | nt | nt
O=C(c1cc2ccccc2oc1=O)N(Cc1cccc(Br)c1)C1CCS(=O)(=O)C1 (centres undefined) | 31 | -9% | 15* | -23 | -6% | 2%
CC(=O)c1c(-c2ccccc2)c2cc(Cl)ccc2[nH]c1=O | 2 | -9% | 13 | -63* | ? | 2%
Nc1[nH]c(C(=O)c2ccccc2)c(-c2ccc(Cl)c(Cl)c2)c1C(=O)NCCc1c[nH]c2ccccc12 | nt | nt | nt | 28 | nt | nt
Cc1ccc(C2=NCC(C)n3c2c2ccccc2[n+]3[O-])cc1 (centres undefined) | nt | nt | nt | 19 | nt | nt
S=C(Nc1ccccc1Cl)N1CCC(c2ccccc2)C1 (centres undefined) | 131* | 202% | 44* | 44 | 8% | 2%
Cc1ccc(NC(=O)NCCN2CCCCC2)cc1Cl | 1 | -2% | 13* | 22 | ? | -28%
CCn1c(SCC(=O)Nc2ccccc2C)nc2nc3c(cc2c1=O)COC(C)(C)C3 | 3 | ? | -1 | -6 | ? | 10µM*
COCCCNC(=O)c1oc2c(c1C)-c1nn(Cc3ccccc3Cl)cc1CC2 | nt | nt | nt | -19 | nt | nt
N#Cc1c(OCC(=O)c2ccccc2)nc2c(c1-c1ccco1)CCc1ccccc1-2 | 18 | ? | -3 | 66 | ? | ?
Cc1ccc(C)c(C(=O)COC(=O)c2cc([N+](=O)[O-])ccc2N2CCOCC2)c1 | nt | ? | nt | -19 | 15µM* | ?
CCN(CC(=O)NCc1cccs1)C(=O)/C=C/c1ccc(OC)c(OC)c1 | nt | -9% | nt | 7 | 4% | -10%
Cc1occc1C(=O)Nc1ccccc1C(=O)O | 48 | 10% | 20* | -9 | 126% | 16%
